This is a sample that favours compounds with a hit; in the whole collection about 21% have one here.
Shiga toxin inh: blocks Shiga toxin action in Vero cells; Vero cells, Shiga toxin protein synthesis inhibition reporter; inhibition, % at 38.7 µM; 9.2% of 290,000 active; AID 2315; in the data active means inhibition mostly above about 28%, no sharp cut-off; inactive means mostly below about 43%; further: 0% is about no effect
Pf growth 48h: P. falciparum growth inhibition at 48 hours (one generation); P. falciparum luciferase growth in erythrocytes, 48 h; Potency, µM (titrated, usually from 28.7 µM), without a hit: at the highest dose activity change, negative = inhibition, most hits filed as inhibitors; 5.9% of 310,000 active; AID 504832; further: potency means the concentration at half of the fitted maximal effect; on the % scale 0 is the no-effect control and ±100 the full control effect
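Firefly luciferase activity from engineered P. falciparum reports growth; inhibitors lower the luminescent signal. Cultures contained 2% hematocrit erythrocytes at 0.1% final parasitemia.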
Pf growth 96h: P. falciparum growth inhibition at 96 hours. P. falciparum luciferase reporter growth, 96 h. Potency, µM (titrated, usually from 28.7 µM), for the others: top-dose activity change, negative = inhibition, most hits filed as inhibitors. 6.9% of 320,000 active; further: potency means the concentration at half of the fitted maximal effect; on the % scale 0 is the no-effect control and ±100 the full control effect
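Parasite growth measured via integrated firefly luciferase reporter in P. falciparum. Infected erythrocytes at 2% hematocrit, 0.05% parasitemia final were treated 96 hours at 37 C under 5% CO2, and luminescence was read.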
AMA1 RON2 block: AMA1-RON2 (P. falciparum) interaction inhibition. AlphaScreen AMA1-biotinylated RON2 peptide binding. 0.2% of 360,000 active. AID 720542. Potency, µM (series often up to 58.2 µM), inactives show at the highest dose activity change, negative = inhibition, most hits filed as inhibitors;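 further: potency means the concentration at half of the fitted maximal effect; 0% = vehicle wells and -100% = peptide control; nearly all actives have a fitted effect of over 45% in size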
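AMA1 (3D7) with his tag at 25 nM final met compounds first, then biotinylated RON2 peptide at 25 nM; detection used donor plus acceptor beads, 10 µg/mL apiece, read by AlphaScreen after 30 min at room temperature.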
HCV inhibitor: HCV inhibition. Huh7.5.1 HCVcc-Cre infection, luciferase reporter, 44 h. Potency, µM (highest dose often 41.8 µM), inactives show top-dose activity change, negative = inhibition, actives largely listed as inhibitors. 3.4% of 340,000 active. AID 651820; further: potency means the concentration at half of the fitted maximal effect; on the % scale 0 is the no-effect control and ±100 the full control effect
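Compounds are dispensed onto cells plated 4 h earlier at 1,000 per well, with HCVcc-Cre virus (about 0.5 moi) added next. Following 44 h of culture, luminescent signal is measured for 15 sec after 15 min with substrate at room temperature.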
CHX counter: affects cycloheximide protein synthesis inhibition readout, counter-screen | cell reporter, cycloheximide protein synthesis inhibition counterscreen | max response, % | 12% of 300,000 active | AID 2314; in the data active means max response mostly above about 13%, no sharp cut-off; inactive means mostly below about 14%; further: read at 38.3 µM for the half of the compounds with a filed dose; 0% is about no effect
* = called active by the depositor; ? = inconclusive; . = not tested or not shown; + = active, no number; [ ] = another dose, or the depositor's remark. Unless noted, the call rests on the fitted dose curve; in most records, active means well fitted curve in the direction sought with a large enough effect; inconclusive means small, poorly fitted or top-dose-only effect, or another doubt; inactive means no such curve, though single readings can be large; an effect the other way counts as inactive or inconclusive.

SMILES | Shiga toxin inh | Pf growth 48h | Pf growth 96h | AMA1 RON2 block | HCV inhibitor | CHX counter
CCN(C(=O)C(C)Sc1ccc(S(=O)(=O)N2CCN(C)CC2)cn1)c1ccccc1 (configuration not stated) | . | ? | 12µM* | -2% | -3% | .
CSCCCNC(=O)c1ccccc1OC1CCN(S(C)(=O)=O)CC1 | 9 | 34% | 1% | 31% | 6% | 9
CC1(C(=O)NS(=O)(=O)c2ccc(Cl)cc2)CCN1C(=O)C/C=C/c1ccccc1 (configuration not stated) | . | . | . | 35% | . | .
Cc1ccccc1-c1ccc(C(=O)NCc2ccccc2)o1 | 11 | 17% | -10% | -18% | -4%[8.37 µM] | 14*
O=C(Oc1oc(-c2ccco2)nc1C=Nc1ccc(Cl)cc1)c1ccco1 | 51* | 42% | 214% | -1% | 13% | 23*
C=CCOc1ccc(/C(O)=C2/C(=O)C(=O)N(CCCn3ccnc3)C2c2ccco2)cc1 (configuration not stated) | 65* | 43% | -38% | -6% | 21% | 32*
Nc1nc(Nc2cccc(F)c2)nc(N2CCOCC2)c1[N+](=O)[O-] | 6 | ? | ? | -2% | -21% | 13
O=C(O)C1C2C=CC3(CN(c4cccc(C(F)(F)F)c4)C(=O)C13)O2 (configuration not stated) | -10 | 1% | 10µM* | 0% | 7% | -5
Cc1ccc(CN2CCN(/N=C/c3ccc(C(=O)O)cc3)CC2)cc1 | 18 | 1% | 34% | -1% | 36% | 10
S=c1[nH]nc(-c2ccco2)n1-c1ccccc1Cl | 67* | ? | 31% | 24% | 3% | 33*
CC(C)c1ccc(NC(=O)[C@@H](C)NC(=O)[C@@H]2Cc3ccccc3CN2)cc1 | 12 | 2% | 8% | 8% | 1% | 10
CC[C@@]1(c2ccccc2)C(=O)N(C(=O)OC)N1C(=O)OC | 3 | 1% | 63% | 2% | 25% | 5
O=S(=O)(NCc1ccc(Cl)cc1)c1cccc2cccnc12 | 19 | 7% | 16% | 0% | 16% | 9
N#C/C(=C\c1c[nH]c2ccccc12)C(=O)NCC1CCCO1 (configuration not stated) | 54* | 42% | 51% | -8% | -7% | 31*
O=C(Nc1ccccc1Br)c1ccccc1-c1ccccc1 | -14 | 2% | 7.4µM* | -1% | ? | -4
CC(C)(C)OC(=O)N1CCC(CC2CC(c3cccc(Br)c3)=NO2)(C(=O)NCC2CCCCC2)CC1 (configuration not stated) | 26 | ? | ? | -25% | -2% | 13*
O=C(Nc1ccncc1)c1cccc(S(=O)(=O)N2CCc3ccccc32)c1 | . | 10µM* | ? | -15% | 8.9µM* | .
O=C(NCCc1nc2ccccc2[nH]1)/C(=C/c1ccco1)NC(=O)c1ccco1 | -3 | -2% | -1% | 7%[11.6 µM] | -5% | -2
Cn1c(SCC(=O)N2CCN(c3ccccc3)CC2)nnc1-c1ccncc1 | 14 | -26% | 12µM* | 5% | 14% | -5
CCCC(c1nnnn1CCc1ccccc1)N1CCC(C(N)=O)CC1 (configuration not stated) | -7 | -17% | 4.1µM* | -5% | -1% | 1
Cc1nc2ccc(NC(=O)[C@H](C)N3C(=O)C4CC=CCC4C3=O)cc2s1 (some centres not stated) | . | . | . | 1% | 13% | .
O=C(O)c1ccc(-n2ncc(Cl)c(Cl)c2=O)cc1 | . | . | . | -2% | . | .
c1csc(-c2csc(-c3cccs3)n2)c1 | 118* | 138% | 90% | 29% | -6% | 30*
Cc1ccc2cc(C(c3nnnn3C3CCCC3)N3CCN(c4ccc(F)cc4)CC3)c(=O)[nH]c2c1 (configuration not stated) | 12 | 5.9µM* | -7% | -3% | 5% | 1
Cc1oc2c(CN3CCC(C)CC3)c(O)ccc2c(=O)c1-c1ccccc1 | 4 | 2.9µM* | 4.1µM* | 0% | 5% | 3
SMILES | Shiga toxin inh | Pf growth 48h | Pf growth 96h | AMA1 RON2 block | HCV inhibitor | CHX counter
COc1ccc(N(CC(=O)NCCSCc2ccc(Cl)cc2)S(C)(=O)=O)cc1Cl | -5 | -16% | -30% | -9% | 8% | -2
C#CCNC(=O)C1=C[C@@H](c2cn(C(C)=O)c3ccccc23)C[C@@H](OCc2ccc(CO)cc2)O1 | 17 | 8.3µM* | 6.6µM* | -10% | -18% | -2
CCOc1ccccc1/C=N/Nc1ccccc1[N+](=O)[O-] | -18 | 48% | 152% | ? | ? | -2
COc1ccc(N2C(=S)NC3N2C(=S)NC3(C)c2ccccc2)cc1 (configuration not stated) | 56* | 224% | 110% | 64% | 7% | 37*
O=C(O)CCn1c2c(c3ccccc31)CCCC2 | -23 | 18% | . | -14% | 17% | -3
CCCCC(=O)NCc1ccccc1Cl | 52 | 43% | 51% | 14% | 6% | 23*
CCN(CC(=O)Nc1ccccc1OC)Cc1csc(CC(=O)Nc2ccc(C)cc2)n1 | . | . | . | 36% | ? | .
O=C(CC[C@H]1O[C@@H](n2ccc(=O)[nH]c2=O)[C@H](O)[C@@H]1O)N[C@H](Cc1ccccc1)C(=O)NCC1CCCO1 (some centres not stated) | . | . | . | 3% | . | .
O=C(Nc1ccccc1C(=O)N1CCOCC1)c1cccnc1 | 0 | 17% | . | 0% | -11% | 5
CC1CN(CC(=O)Nc2nc3ccccc3s2)CC(C)O1 (configuration not stated) | 57 | -5% | ? | 9% | -13% | 12*
O=c1cc(Nc2ccc3c(c2)OCCO3)[nH]c(=O)n1C1CCCCC1 | 23* | 2.1µM* | 36% | 0% | ? | 3
CCOc1cc(/C=N/NC(=O)C(=O)NCc2ccc3c(c2)OCO3)ccc1OCC(=O)N1CCOCC1 | -11 | 30% | 26% | -12% | 9% | -1
N#Cc1c(NC(=O)c2cc([N+](=O)[O-])ccc2N2CCOCC2)sc2c1CCCC2 | + | ? | ? | -10% | -20% | 30*
COCC(C)OC(=O)c1c(N)n(CC(C)C)c2nc3ccccc3nc12 (configuration not stated) | -31 | 12µM* | . | 53% | -10% | -5
Cc1nc(N/N=C/c2ccc(O)cc2O)cc(N2CCOCC2)n1 | 3 | ? | ? | 0% | -18% | 9
COc1ccc(CCN(C)Cc2ccc(OCc3ccccc3)c(OC)c2)cc1OC | -15 | ? | ? | ? | -12% | -7
N/C(=N\OC(=O)c1ccccc1Cl)c1ccc(Cl)cc1 | 63* | 214% | 37% | 33% | 18% | 49*
COc1cccc(-c2noc(CCCC(=O)Nc3ccc(C(N)=O)cc3)n2)c1 | 19 | 37% | -17% | -3% | 0% | 7
